SMILES strings stand for the structures. Records with an inconclusive call do not appear. Active and inactive are the calls of the source. Unless noted, calls follow the shape of the dose curve; as a rule, active = well fitted curve in the direction sought with a large enough effect in the repeat runs; inconclusive = weak or mixed curves; inactive = no such curve, though single readings can be large; an effect the other way counts as inactive or inconclusive.

This is an account of results in PubChem BioAssay (Tox21).

Experiment [1] is described as follows: qHTS assay to identify small molecule agonists of the peroxisome proliferator-activated receptor delta (PPARd) signaling pathway - cell viability counter screen (AID 743211). Also: nearly all actives have a fitted effect of over 55% in size. The method in brief:
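In the same wells used for beta-lactamase reporter measurement, cytotoxicity is scored by CellTiter-Glo. HEK293H PPARd-bla cells receive compound for 17 h at 37C following a 5 h settling period.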

Experiment [2] can be described thus: qHTS assay to identify small molecule antagonists of the peroxisome proliferator-activated receptor delta (PPARd) signaling pathway - cell viability counter screen (AID 743213). Also: nearly all actives have a fitted effect of over 50% in size. The method in brief:
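Viability counter-screen, qHTS format: PPARd-bla HEK293H, L165041 300 nM final, 17 h compound exposure at 37 C, CellTiter-Glo luminescence after 30 min RT.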
Background: In qHTS, concentration-response curves come from the screen itself.

The nature of experiment [3]: qHTS assay to identify small molecule agonists of the farnesoid-X-receptor (FXR) signaling pathway - cell viability counter screen (AID 743218). Also: nearly all actives have a fitted effect of over 45% in size. Summed up:
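Same-well cytotoxicity check on FXR-UAS-bla HEK 293T cells: 5 h attachment, 16 h compound at 37 C, CellTiter-Glo luminescence read at room temperature after 30 min.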

Experiment [4] is described as follows: qHTS assay to identify small molecule antagonists of the farnesoid-X-receptor (FXR) signaling pathway - cell viability counter screen (AID 743221; active = well fitted cell-killing curve with a large enough effect in the repeat runs, not every such curve was filed as active; also: nearly all actives have a fitted effect of over 50% in size). Summed up: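 Here viability was scored by luminescence after CellTiter-Glo addition to wells already read for beta-lactamase. Prior treatment: compound plus CDCA (50 uM final), 16 h, 37 C, HEK 293T FXR-bla cells.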

For experiment [5], the target named is Vitamin D3 receptor (Homo sapiens) (UniProt P11473). In words: qHTS assay to identify small molecule agonists of the vitamin D receptor (VDR) signaling pathway (AID 743222; calls by dose curve). Summed up:
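Using LiveBLAzer B/G FRET detection, agonism was scored in VDR-bla cells exposed overnight (16 h, 37C) to DMSO-dissolved compounds; substrate incubation was 2 h at room temperature.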

The target is the same in experiment [6]. Kind of experiment: qHTS assay to identify small molecule antagonists of the vitamin D receptor (VDR) signaling pathway (AID 743223; active = well fitted inhibition curve with a large enough effect in the signal ratio in the repeat runs, not every such curve was filed as active; the % refers to the signal ratio). The method in brief:
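Inhibition of agonist-driven VDR signalling is scored in VDR-bla cells: 3 nM final 1alpha,25-dihydroxyvitamin D3 plus compound, 16 h at 37C, then beta-lactamase detection by FRET substrate fluorescence after 2 h.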

The nature of experiment [7]: qHTS assay to identify small molecule agonists of the vitamin D receptor (VDR) signaling pathway - cell viability counter screen (AID 743224). Also: series mostly up to about 63 µM; nearly all actives have a fitted effect of over 50% in size. The method in brief: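 Counter screen for cytotoxicity: VDR-bla cells at 2,000 cells/well, 16 h compound exposure, then CellTiter-Glo luminescence after the beta-lactamase measurement.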
Experiment [8] is described as follows: qHTS assay to identify small molecule antagonists of the vitamin D receptor (VDR) signaling pathway - cell viability counter screen (AID 743225). Also: nearly all actives have a fitted effect of over 50% in size. The method in brief:
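Compounds were pinned onto VDR-bla HEK 293T cells together with 1-alpha,25-dihydroxyvitamin D3 at 3 nM final. After 16 h at 37C and 5% CO2 plus the reporter readout, cell viability was measured by CellTiter-Glo luminescence (30 min, room temperature).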

Experiment [9] is described as follows: qHTS assay to identify small molecule agonists of the NFkB signaling pathway (AID 1159509; active = well fitted curve in the direction sought with a large enough effect in the signal ratio in the repeat runs, not every such curve was filed as active; the % refers to the signal ratio; also: series mostly up to about 61 µM). Summed up:
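Readout: FRET fluorescence, 405 nm excitation, 460/530 nm emission; beta-lactamase expression disrupts FRET. Cells: ME-180 stably carrying NF-kB-driven bla reporter. Compound exposure 5 hr, 37 C, 5% CO2.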

A short description of experiment [10]: qHTS assay to identify small molecule agonists of the NFkB signaling pathway - cell viability counter screen (AID 1159515; calls by dose curve; also: series mostly up to about 61 µM; nearly all actives have a fitted effect of over 55% in size). Summed up: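 Counter screen run alongside the NFkB-bla agonist assay: ME-180 reporter cells exposed to compounds for 5 hr, then lysed with CellTiter-Glo in the same wells. Luminescence, read after 30 min, reflects viable cells.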
Experiment [11] is described as follows: qHTS assay to identify small molecule agonists of the endoplasmic reticulum stress response signaling pathway (AID 1159516; active = well fitted activation curve with a large enough effect in the signal ratio in the repeat runs, not every such curve was filed as active; the % refers to the signal ratio). Summed up:
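For this screen, HeLa cells stably carrying beta-lactamase under the ER stress response element received test compounds, positive controls or DMSO for 5 hr at 37 C; B/G FRET substrate was then added and dual-wavelength emission recorded.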

Experiment [12] is described as follows: qHTS assay to identify small molecule agonists of the endoplasmic reticulum stress response signaling pathway - cell viability counter screen (AID 1159517; calls by dose curve). The method in brief:
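Steps: seed 1,500 ESRE-bla HeLa cells per well; incubate overnight at 37 C, 5% CO2; add compounds in DMSO for 5 hr; run FRET substrate 2 hr RT; add CellTiter-Glo, wait 30 min, read luminescence.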

The target in experiment [13] is Nuclear receptor ROR-gamma (Homo sapiens) (UniProt P51449). In words: qHTS assay to identify small molecule antagonists of the retinoid-related orphan receptor gamma (ROR-gamma) signaling pathway (AID 1159521). The method in brief: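 Test compounds were applied to Tet-on RORγ CHO cells 2 h ahead of doxycycline hyclate (1 uM final). Luciferase reporter activity was quantified by luminescence after 16 h at 37 C and 5% CO2.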

Experiment [14] in a line: qHTS assay to identify small molecule agonists of the AP-1 signaling pathway - cell viability counter screen (AID 1159525; calls by dose curve; also: nearly all actives have a fitted effect of over 55% in size). Summed up: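 Same-well cytotoxicity counter screen of the Tox21 10K library in ME-180 cells. The readout is ATP-dependent luminescence after 5 h compound treatment. Data are normalised to DMSO and tetra n-octyl ammonium bromide controls.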
Experiment [15] is described as follows: qHTS assay to identify small molecule agonists of the AP-1 signaling pathway (AID 1159526; calls by dose curve; also: potency is read from the fitted curve at half-maximal effect).
The target of experiment [16] is Peroxisome proliferator-activated receptor delta (Homo sapiens) (UniProt Q03181). Kind of experiment: qHTS assay to identify small molecule agonists of the peroxisome proliferator-activated receptor delta (PPARd) signaling pathway (AID 743212; calls by dose curve). Summed up: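 Read-out: beta-lactamase FRET fluorescence after 2 h room-temperature incubation with LiveBLAzer B/G substrate. Cells were HEK293H carrying a UAS-bla reporter for PPARd, treated at 37 C with DMSO-dissolved compounds.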
Peroxisome proliferator-activated receptor delta (Homo sapiens), sequence (Q03181 whole entry, looked up): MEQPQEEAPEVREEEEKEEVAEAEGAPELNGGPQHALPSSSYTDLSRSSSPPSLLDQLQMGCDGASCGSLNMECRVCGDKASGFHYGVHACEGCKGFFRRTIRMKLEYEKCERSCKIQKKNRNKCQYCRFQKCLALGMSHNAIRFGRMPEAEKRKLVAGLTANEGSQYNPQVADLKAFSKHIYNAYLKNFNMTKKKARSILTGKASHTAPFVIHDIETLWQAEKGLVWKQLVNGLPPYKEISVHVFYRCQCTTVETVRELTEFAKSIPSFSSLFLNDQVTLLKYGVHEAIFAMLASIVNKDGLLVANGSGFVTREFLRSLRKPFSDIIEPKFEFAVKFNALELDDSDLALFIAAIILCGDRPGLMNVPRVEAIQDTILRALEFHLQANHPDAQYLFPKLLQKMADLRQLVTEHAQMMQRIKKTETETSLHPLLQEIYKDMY

Experiment [17] has the same target. Kind of experiment: qHTS assay to identify small molecule antagonists of the peroxisome proliferator-activated receptor delta (PPARd) signaling pathway (AID 743215; active = well fitted inhibition curve with a large enough effect in the signal ratio in the repeat runs, not every such curve was filed as active; the % refers to the signal ratio;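 also: cells stimulated with agonist L165041 at 300 nM final during compound exposure; series mostly up to about 62 µM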). The method in brief: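 Screen format: qHTS, antagonist mode. HEK293H PPARd-bla cells received compound and 300 nM L165041 (final), 17 h, 37 C. Beta-lactamase detected via FRET substrate fluorescence, 2 h, room temperature.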

The nature of experiment [18]: qHTS assay to identify small molecule antagonists of the retinoid-related orphan receptor gamma (ROR-gamma) signaling pathway - cell viability counter screen (AID 1159520). Also: nearly all actives have a fitted effect of over 50% in size. The method in brief: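 Tet-on ROR gamma CHO cells were given compounds for 2 hr, then doxycycline hyclate at 1 uM final, and incubated 16 hr at 37 C. Viability was measured as ATP content by CellTiter-Glo luminescence.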

Experiment [19] concerns the target Bile acid receptor (Homo sapiens) (UniProt Q96RI1). Kind of experiment: qHTS assay to identify small molecule antagonists of the farnesoid-X-receptor (FXR) signaling pathway (AID 743217; active = well fitted inhibition curve with a large enough effect in the signal ratio in the repeat runs, not every such curve was filed as active; the % refers to the signal ratio). The method in brief: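 Quantitative HTS, beta-lactamase reporter format: FXR-UAS-bla HEK 293T cells co-treated 16 h at 37 °C with compounds and 50 uM final chenodeoxycholic acid, then read by B/G FRET fluorescence.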

The target is the same in experiment [20]. Kind of experiment: qHTS assay to identify small molecule agonists of the farnesoid-X-receptor (FXR) signaling pathway (AID 743220; active = well fitted activation curve with a large enough effect in the signal ratio in the repeat runs, not every such curve was filed as active; the % refers to the signal ratio). The method in brief:
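FXR-UAS-bla HEK 293T cells carrying a UAS-driven beta-lactamase reporter were plated for 5 h at 37C/5% CO2, then exposed to DMSO-dissolved Tox21 10K compounds for 16 h at 37C. A LiveBLAzer B/G FRET substrate was loaded for 2 h at room temperature before fluorescence reading.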

Vitamin D3 receptor (Homo sapiens), sequence (P11473 whole entry, looked up): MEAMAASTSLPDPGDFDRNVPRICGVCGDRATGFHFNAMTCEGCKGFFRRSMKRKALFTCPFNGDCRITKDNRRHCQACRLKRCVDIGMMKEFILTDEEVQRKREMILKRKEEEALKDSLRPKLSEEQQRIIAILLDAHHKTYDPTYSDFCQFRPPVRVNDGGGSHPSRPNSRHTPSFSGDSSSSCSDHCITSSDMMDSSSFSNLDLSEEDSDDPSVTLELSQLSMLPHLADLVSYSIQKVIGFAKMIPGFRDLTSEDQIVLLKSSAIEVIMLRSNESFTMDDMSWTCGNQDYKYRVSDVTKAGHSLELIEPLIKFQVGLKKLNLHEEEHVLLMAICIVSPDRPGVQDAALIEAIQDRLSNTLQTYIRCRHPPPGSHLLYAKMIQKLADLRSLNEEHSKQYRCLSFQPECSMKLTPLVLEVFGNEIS
Bile acid receptor (Homo sapiens), sequence (Q96RI1 whole entry, looked up): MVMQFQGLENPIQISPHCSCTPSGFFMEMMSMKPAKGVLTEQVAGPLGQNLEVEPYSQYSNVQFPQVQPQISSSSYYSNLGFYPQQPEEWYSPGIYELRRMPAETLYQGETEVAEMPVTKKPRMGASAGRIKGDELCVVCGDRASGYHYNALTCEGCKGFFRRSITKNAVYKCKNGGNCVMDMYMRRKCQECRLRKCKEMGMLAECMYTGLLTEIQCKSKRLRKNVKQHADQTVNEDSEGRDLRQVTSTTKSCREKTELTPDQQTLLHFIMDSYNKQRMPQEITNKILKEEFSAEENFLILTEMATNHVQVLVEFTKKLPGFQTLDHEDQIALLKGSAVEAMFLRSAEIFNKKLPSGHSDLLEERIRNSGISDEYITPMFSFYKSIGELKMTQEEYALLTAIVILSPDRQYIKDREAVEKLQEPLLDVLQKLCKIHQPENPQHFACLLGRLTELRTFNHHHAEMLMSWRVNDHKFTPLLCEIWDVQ

Regarding `CC(NC(C)(C)C)C(=O)c1cccc(Cl)c1` (stereo not given), the result in experiment [1], in experiment [2], in experiment [3], in experiment [4], in experiment [5] and in experiment [6] was inactive. The molecule was called inactive in experiment [7], in experiment [8], in [9], in experiment [10], in experiment [11] and in [12]. Moreover, the Potency result in [13] and in [14] was “inactive” throughout. Besides, the Potency in experiment [15] is 36.8 µM (active).

On to `CC(C)C#N`, for which the outcome in [1], in experiment [16], in [2], in [3], in [4] and in experiment [7] was inactive. In addition, the outcome in experiment [8], in experiment [9], in experiment [10], in experiment [11] and in [12] was inactive. Besides, the Potency result in experiment [17], in experiment [18], in [13] and in [15] was “inactive” in each case.

For `ClCCBr`, the call in [1], in experiment [16], in experiment [2], in [3], in [4] and in [7] was inactive. The molecule was called inactive in [8], in [9], in experiment [10], in experiment [11] and in experiment [12]. Moreover, the Potency result in experiment [17], in [13], in [14] and in experiment [15] was “inactive” in each case.

On to `CON(C)C(=O)Nc1ccc(Cl)c(Cl)c1`, for which the molecule was called inactive in [1], in [16], in experiment [3], in experiment [4], in experiment [5] and in experiment [6]. In addition, the molecule was classed as inactive in [7], in experiment [8], in experiment [9], in experiment [10], in experiment [11] and in experiment [12]. The Potency entry in [17], in experiment [18], in experiment [13] and in experiment [15] was “inactive” in each case.

With `O=NN1CCCCCCC1`, the outcome in experiment [1], in [2], in experiment [19], in experiment [3], in experiment [20] and in experiment [4] was inactive. For the same molecule, the result in [7], in experiment [8], in [9], in experiment [10], in experiment [11] and in experiment [12] was inactive. Moreover, the Potency result in experiment [18], in [14] and in experiment [15] was “inactive” each time.

On to `Nc1ccc(Cc2ccc(N)cc2)cc1`, for which the call in experiment [1], in [16], in experiment [2], in experiment [19], in experiment [3] and in experiment [20] was inactive. For the same molecule, the molecule was called inactive in experiment [4], in experiment [5], in experiment [6], in experiment [7], in experiment [8] and in [9]. Also, the call in [10], in [11] and in [12] was inactive. The Potency entry in [17], in experiment [18], in experiment [13] and in [15] was “inactive” throughout.

For `CCCN(CCC)c1c([N+](=O)[O-])cc(C(F)(F)F)cc1[N+](=O)[O-]`, the call in experiment [1], in experiment [16], in experiment [2], in [19], in experiment [3] and in experiment [20] was inactive. Further, the call in experiment [4], in experiment [5], in experiment [6], in experiment [7], in [8] and in [9] was inactive. Further, the molecule was called inactive in experiment [10], in experiment [11] and in experiment [12]. Further, the Potency entry in experiment [17], in experiment [18], in experiment [13], in experiment [14] and in [15] was “inactive” in each case.

On to `C=C(C)CCl`, for which the molecule was classed as inactive in experiment [1], in experiment [16], in experiment [2], in experiment [19], in experiment [3] and in experiment [20]. For the same molecule, the call in [4], in [5], in experiment [6], in experiment [7], in [8] and in experiment [9] was inactive. Also, the molecule was classed as inactive in experiment [10], in experiment [11] and in [12]. Also, the Potency result in [17], in experiment [18], in [13] and in experiment [15] was “inactive” in each case.

For `c1ccc2c(c1)Oc1ccccc1O2`, the result in experiment [1], in experiment [2], in [19], in experiment [3], in experiment [20] and in experiment [4] was inactive. In addition, the molecule was classed as inactive in [5], in experiment [7], in experiment [8], in experiment [9], in [10] and in [11]. Besides, the outcome in experiment [12] was inactive. Besides, the Potency entry in [13], in [14] and in experiment [15] was “inactive” throughout.
